SMILES strings stand for the structures. This is part of a sample that, as a whole, favours compounds with a hit. Of some 83,000 tested, about 20% had one in any assay.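 Activity criterion: percent growth below 10, measured after cells in 96-well plates were exposed to a single compound concentration for 48 hours.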 Unmarked numbers belong to inactive results. Active and inactive are the calls of the source.

The values below come from PubChem BioAssay (NCI).

Test in all cases: NCI-60 one-dose screen, 48 h (100 = growth as untreated, 0 = no growth, -100 = all killed)
Common to all, as to conditions: 10 µM unless noted

Experiment [1] concerns T-47D breast.
In experiment [2] the test system is BT-549 breast.
Experiment [3] concerns MDA-MB-435 melanoma.
Experiment [4] concerns SW-620 colon.
Experiment [5] concerns MCF7 breast.
The test system of experiment [6] is HCT-116 colon.
The subject of experiment [7] is HCC-2998 colon.
Experiment [8] concerns KM12 colon.

With `NC(=O)NS(=O)(=O)c1ccc(N2N=C(C(F)(F)F)CC2c2cc(C(F)(F)F)cc(C(F)(F)F)c2)cc1` (stereo not drawn), the growth in experiment [1] was 72.4%; in experiment [2] it was 98%; in experiment [3], 40%; in experiment [4] it was 82.6%; in experiment [5], 49.7%; in experiment [6], 55.9%. Also, the growth in experiment [7] was 88.2%; in experiment [8], 71%.

`NS(=O)(=O)c1cc(C2(O)NC(=O)c3ccccc32)ccc1Cl` (stereo not drawn): the growth in experiment [1] was 109%; in experiment [2] it was 97.7%; in experiment [3], 101%; in experiment [4], 109%; in experiment [5], 102%; in experiment [6] it was 98.9%. Further, the growth is 109% in experiment [7] and 111% in experiment [8].

Turning to `C1CCC(C(CC2CCCCN2)C2CCCCC2)CC1` (stereo not drawn), the growth in experiment [1] was -48.9% (active); in experiment [2], 41.1%; in experiment [3], -73.8% (active); in experiment [4] it was -84.6% (active); in experiment [5] it was -62.6% (active); in experiment [6], -94.1% (active). Further, the growth in experiment [7] is -90.6% (active); in experiment [8] it was -54.1% (active).

Consider `NS(=O)(=O)c1ccc(-n2ncc3c(SCc4ccccc4)ncnc32)cc1`, for which the growth is 91.6% in experiment [1]; 91.6% in experiment [2]; 106% in experiment [3]; 95.5% in experiment [4]; 98.7% in experiment [5]; 82.7% in experiment [6]. For the same compound, the growth in experiment [7] was 127%; in experiment [8], 94.1%.

As to `Oc1ccccc1/C=N/N1CCCCCC1`, the growth in experiment [1] is 102%; in experiment [2] it was 97.9%; in experiment [3], 99.9%; in experiment [4] it was 108%; in experiment [5] it was 83.8%; in experiment [6], 102%. In addition, the growth was 95.8% in experiment [7] and 103% in experiment [8].

For the compound `Cc1nn(-c2nc3ccccc3s2)c(C)c1Oc1ccccc1O`, the growth in experiment [1] is 87.1%; in experiment [2] it was 63%; in experiment [3], 72.4%; in experiment [4], 47.8%; in experiment [5], 81.7%; in experiment [6] it was 27.4%. For the same compound, the growth was 250% in experiment [7] and 63.6% in experiment [8].

Turning to `COc1cc(/C=N/NC(=O)c2ccc(C(F)(F)F)nc2Nc2ccc(Cl)cc2C)ccc1O`, the growth in experiment [1] was 33.7%; in experiment [2], 16%; in experiment [3] it was 39.2%; in experiment [4], 26.2%; in experiment [5], 27.8%; in experiment [6], 11.3%. Besides, the growth was 42.8% in experiment [7] and 24.5% in experiment [8].

Turning to `c1ccc(N2c3nc4ccccc4cc3Sc3cc4ccccc4nc32)nc1`, the growth was 82.6% in experiment [1]; 93.2% in experiment [2]; 115% in experiment [3]; 90.8% in experiment [4]; 74% in experiment [5]; 98.5% in experiment [6]. Moreover, in experiment [7], the growth was 113%.

Consider `Cc1ccc(C(NC(=O)c2ccccc2)c2ccc3cccnc3c2O)cc1` (stereo not drawn), for which the growth was 25.1% in experiment [1]; 25.5% in experiment [2]; 30% in experiment [3]; 31.3% in experiment [4]; 24.8% in experiment [5]; 22.8% in experiment [6]. Also, the growth is 30.7% in experiment [7] and 26.5% in experiment [8].

Regarding `COc1cc(-c2nc3sc4c(c3c(=O)[nH]2)CCCCCC4)cc(OC)c1OC`, the growth in experiment [1] is 32.8%; in experiment [2], 53.1%; in experiment [3], -18% (active); in experiment [4], 30.3%; in experiment [5], 15%; in experiment [6] it was 20.3%. The growth is -1.77% (active) in experiment [7] and 28.6% in experiment [8].

On to `N#Cc1c(-c2ccc(F)cc2)n2c(nc1=O)SC(=O)C2=O`, for which the growth in experiment [1] is 114%; in experiment [2], 99.1%; in experiment [3], 96.5%; in experiment [4], 103%; in experiment [5], 89.4%; in experiment [6] it was 102%. Besides, the growth in experiment [7] is 102%; in experiment [8] it was 104%.

On to `CC(=O)/C(=C/c1ccc(Cl)cc1)C(=O)c1ccccc1`, for which the growth in experiment [1] was 83%; in experiment [2] it was 97.4%; in experiment [3], 61.4%; in experiment [4], 61.3%; in experiment [5] it was 53.1%; in experiment [6], 66%. Moreover, the growth in experiment [7] is 99.2%.

Take `c1ccc(-c2oc(-c3ccccc3)c3ccccc23)cc1`: the growth in experiment [1] was 101%; in experiment [2] it was 96.5%; in experiment [3] it was 107%; in experiment [4], 109%; in experiment [5] it was 122%; in experiment [6], 108%. For the same compound, the growth in experiment [7] is 107%; in experiment [8] it was 105%.

For `CC[n+]1c(/C=C/c2ccc(N3CCCC3)cc2)cccc1/C=C/c1ccc(N2CCCC2)cc1`, the growth in experiment [1] is -61% (active); in experiment [2] it was -89.7% (active); in experiment [3], -70.7% (active); in experiment [4] it was -88.1% (active); in experiment [5], -85.5% (active); in experiment [6], -54.7% (active). For the same compound, the growth in experiment [7] is -82.5% (active); in experiment [8] it was -81.5% (active).

Consider `NS(=O)(=O)c1ccc(-n2ncc3c(NC4CCCCC4)ncnc32)cc1`, for which the growth is 80.4% in experiment [1]; 108% in experiment [2]; 92.5% in experiment [3]; 113% in experiment [4]; 116% in experiment [5]; 93.6% in experiment [6]. The growth was 91.5% in experiment [7] and 83.6% in experiment [8].
